Assay results reported in PubChem BioAssay (EPA / NIEHS).
Records with an inconclusive call do not appear. The source made the active and inactive calls. How the source made its calls: active means hit-call score of the fitted dose curve at least 0.9, where 1 is the maximum; inconclusive means response in the unintended direction; inactive means score below 0.9.

Key:
[1] = biological target: human Vascular Endothelial Growth Factor Receptor 1 (VEGFR1), FLT1 (gene 2321) (UniProt P17948); experiment: NVS_ENZ_hVEGFR1: NovaScreen (NVS) Enzymatic Assay for human Vascular Endothelial Growth Factor Receptor 1 (VEGFR1) (AID 2283226)
In short: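 Kinase activity of recombinant human VEGFR1 was read by fluorescence after electrophoretic separation of product from substrate, 1 h post-dosing; initial duplicate single-point testing at 25 uM, followed by concentration-series follow-up, with DMSO as baseline.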

[2] = biological target: human Adenosine A1 Receptor (AdoRA1), ADORA1 (gene 134) (UniProt P30542); experiment: NVS_GPCR_hAdoRA1: NovaScreen (NVS) G Protein-Coupled Receptor Assay for human Adenosine A1 Receptor (AdoRA1) (AID 2283254)
In short: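 Membranes from human cortical tissue were incubated with radioligand and test chemical for 1 hour, then filtered and counted. Activity was taken as signal loss relative to DMSO, screened at 25 uM in duplicate before concentration-response follow-up.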

Chain of human Adenosine A1 Receptor (AdoRA1), ADORA1 (gene 134) (P30542 whole entry, looked up): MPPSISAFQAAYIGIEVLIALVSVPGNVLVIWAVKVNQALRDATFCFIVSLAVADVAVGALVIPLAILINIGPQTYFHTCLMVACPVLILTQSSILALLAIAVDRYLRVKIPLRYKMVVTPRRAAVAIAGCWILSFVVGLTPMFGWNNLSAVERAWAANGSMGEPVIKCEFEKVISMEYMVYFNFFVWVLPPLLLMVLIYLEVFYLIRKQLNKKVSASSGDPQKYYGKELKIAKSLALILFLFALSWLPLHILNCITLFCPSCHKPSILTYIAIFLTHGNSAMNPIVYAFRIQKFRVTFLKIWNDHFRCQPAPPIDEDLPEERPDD
Chain of human Vascular Endothelial Growth Factor Receptor 1 (VEGFR1), FLT1 (gene 2321) (P17948 whole entry, looked up): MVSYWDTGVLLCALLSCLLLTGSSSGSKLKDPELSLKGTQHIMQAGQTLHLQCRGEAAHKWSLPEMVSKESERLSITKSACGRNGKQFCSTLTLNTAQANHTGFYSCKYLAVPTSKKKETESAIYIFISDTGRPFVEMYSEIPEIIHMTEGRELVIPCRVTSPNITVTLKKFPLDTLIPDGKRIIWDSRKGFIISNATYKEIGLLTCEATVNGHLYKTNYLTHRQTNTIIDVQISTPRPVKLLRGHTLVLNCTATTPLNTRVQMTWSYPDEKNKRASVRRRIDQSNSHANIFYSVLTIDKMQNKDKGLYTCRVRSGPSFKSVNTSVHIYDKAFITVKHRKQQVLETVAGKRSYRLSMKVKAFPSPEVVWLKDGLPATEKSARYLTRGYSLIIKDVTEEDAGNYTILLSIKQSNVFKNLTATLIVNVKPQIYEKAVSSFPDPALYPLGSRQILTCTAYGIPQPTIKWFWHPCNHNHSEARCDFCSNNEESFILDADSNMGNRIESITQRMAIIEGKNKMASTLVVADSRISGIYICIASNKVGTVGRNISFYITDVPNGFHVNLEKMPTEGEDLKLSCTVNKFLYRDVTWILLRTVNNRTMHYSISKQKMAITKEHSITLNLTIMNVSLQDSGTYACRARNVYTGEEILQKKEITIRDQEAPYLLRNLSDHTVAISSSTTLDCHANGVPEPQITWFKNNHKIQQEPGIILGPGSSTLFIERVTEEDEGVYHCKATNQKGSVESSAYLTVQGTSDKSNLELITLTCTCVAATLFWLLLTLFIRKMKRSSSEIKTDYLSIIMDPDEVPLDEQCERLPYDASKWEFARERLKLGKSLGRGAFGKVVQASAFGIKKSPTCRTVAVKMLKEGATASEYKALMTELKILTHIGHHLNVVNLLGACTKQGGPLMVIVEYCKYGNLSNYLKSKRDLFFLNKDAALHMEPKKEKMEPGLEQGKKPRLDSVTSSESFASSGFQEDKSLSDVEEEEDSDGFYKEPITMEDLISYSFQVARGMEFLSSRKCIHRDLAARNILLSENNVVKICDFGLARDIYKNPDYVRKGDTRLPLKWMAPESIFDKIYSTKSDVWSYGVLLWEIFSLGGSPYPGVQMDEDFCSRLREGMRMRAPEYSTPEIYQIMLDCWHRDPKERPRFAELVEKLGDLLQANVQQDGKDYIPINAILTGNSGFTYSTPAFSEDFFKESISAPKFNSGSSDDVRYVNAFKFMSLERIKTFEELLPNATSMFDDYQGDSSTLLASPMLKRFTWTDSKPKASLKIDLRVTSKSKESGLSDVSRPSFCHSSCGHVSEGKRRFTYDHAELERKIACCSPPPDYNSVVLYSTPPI

## COc1cc2ncnc(Nc3cccc(Cl)c3)c2cc1OC
[1]
  AC50: 1.27 µM (active)
[2]
  AC50: 9.94 µM (active)

## c1ccc2c(c1)c1cccc3ccc4cccc2c4c31
[1]
  outcome: inactive

## Cc1c(Cl)c(=O)oc2cc(O)ccc12
[2]
  outcome: inactive
